Screening data as filed in PubChem.
CYP2C19 inh – inhibitors of human CYP2C19 | AID 778 | CYP2C19 Supersomes, luciferin-H EGE luminescence, 30 min | inhibition, % at 5 µM | P33261 | 96,000 tested, 21% active;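 active means CYP2C19 inhibition above a set limit at 5 µM in the primary screen, cut at about 50% in these data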;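 further: plate controls were negative control wells for no effect and 2.5 mM tranylcypromine positive control for full effect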
Target sequence (P33261 whole entry, looked up): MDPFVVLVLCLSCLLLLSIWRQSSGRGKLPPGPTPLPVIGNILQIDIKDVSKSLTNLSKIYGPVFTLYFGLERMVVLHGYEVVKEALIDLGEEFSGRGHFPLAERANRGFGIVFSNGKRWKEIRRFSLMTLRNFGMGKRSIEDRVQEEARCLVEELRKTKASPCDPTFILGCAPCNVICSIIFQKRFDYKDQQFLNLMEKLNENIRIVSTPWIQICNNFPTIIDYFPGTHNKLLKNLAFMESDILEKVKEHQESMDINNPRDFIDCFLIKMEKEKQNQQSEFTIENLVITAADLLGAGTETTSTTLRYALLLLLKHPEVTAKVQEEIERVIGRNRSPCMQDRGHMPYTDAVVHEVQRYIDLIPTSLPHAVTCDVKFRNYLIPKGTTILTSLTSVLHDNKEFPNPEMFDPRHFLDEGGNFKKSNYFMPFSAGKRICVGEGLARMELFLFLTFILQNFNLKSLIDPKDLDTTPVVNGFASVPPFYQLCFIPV
CYP2C9 inhib – inhibitors of human CYP2C9. 96,000 tested, 20% active. inhibition, % at 5 µM. P11712. CYP2C9 Supersomes, luciferin-H conversion, luminescence;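 active means blocking of liver enzyme CYP2C9 beyond about 50% at 5 µM, limit read from the data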
CD11b adhes inh – inhibitors of human CD11b/CD18 binding to fibrinogen | P05107+P11215 | K562 CD11b/CD18 adhesion to fibrinogen, ATPlite luminescence; Mn2+ added to activate the integrin | inhibition, % at 10 µM | 93,000 tested, 0.54% active | AID 1497;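 active means primary inhibition of 50% or more at 10 µM, then 40% or more on retest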
CD11b adhes enh – CD11b/CD18-fibrinogen binding enhancement. 93,000 tested, 0.07% active. K562 CD11b/CD18 adhesion to fibrinogen, ATPlite luminescence. activation, % at 10 µM;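 active means 10 µM primary screen giving 50% or more activity, confirmed by 40% or more on retest at that dose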
CYP2C19 act – activators of human cytochrome P450 2C19; P33261; recombinant CYP2C19, luciferin-H EGE luminescence; stronger effect = higher value; 0 = fully inhibited enzyme, 1 = untreated enzyme; activation factor at 5 µM; 96,000 tested, under 10 active; AID 1025;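 active means activation factor of at least 2 at 5 µM in the primary screen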;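 further: 0 = wells with 2.5 mM tranylcypromine and 1 = vehicle-only wells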
CYP2C9 act – increases human cytochrome P450 2C9 activity; activation factor at 5 µM; 96,000 tested, 1.4% active; P11712; AID 1024; recombinant CYP2C9, luciferin-H conversion, luminescence; stronger effect = higher value; factor 1 = untreated enzyme, 0 = blocked;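 active means activation factor of 2 or more for CYP2C9 at a 5 µM dose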;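 further: 0 = sulfaphenazole-blocked wells and 1 = vehicle-only wells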
An asterisk follows results filed as active; . = no result shown. In the library only some 28% were active in any assay of this set; here they are far more common.

SMILES | CYP2C19 inh | CYP2C9 inhib | CD11b adhes inh | CD11b adhes enh | CYP2C19 act | CYP2C9 act
CCCC(=O)Nc1cccc(Oc2nc(C)cc(C)c2C#N)c1 | 25.6 | 24.4 | 5.3 | 3.3 | 0.7 | 0.8
CN(C)CCCN1C(=O)c2oc3ccccc3c(=O)c2C1c1cccs1 (stereo not given) | 3.2 | 26.4 | . | . | 1 | 0.7
COCc1cc(C)nc(N2CCNCC2)c1C#N | -9.3 | -14.9 | 0.7 | 0.7 | 1.1 | 1.1
O=C1c2oc3ccccc3c(=O)c2C(c2ccccn2)N1Cc1ccccc1 (stereo not given) | -6.2 | 9.2 | -5.4 | 3.7 | 1.1 | 0.9
Cc1ccc(CNC(=O)CCCn2c(=O)c3ccccc3n(CC(=O)NC3CCCC3)c2=O)cc1 | 30.8 | 75.0* | . | . | 0.7 | 0.3
CCCCC1(C)OC(=O)C(=Cc2ccc(N(CC)CC)cc2)C(=O)O1 (stereo not given) | 53.5* | 4.4 | 9.4 | 0.3 | 0.5 | 1
COc1ccccc1-c1c(C)nn2c(N3CCN(c4ccccc4OC)CC3)cc(C)nc12 | 75.6* | 49.5 | 4.4 | -0.4 | 0.2 | 0.5
CCOC(=O)N1CCN(CC(=O)Nc2cc3c(cc2C(C)=O)OCO3)CC1 | 15.1 | 79.6* | 9.0 | -3.8 | 0.8 | 0.2
O=C(NC(=S)N1CCOCC1)c1ccc([N+](=O)[O-])cc1 | . | . | 8.0 | -1.8 | . | .
CC(C)(C)Nc1nc(Oc2ccc(=O)n(-c3ccccc3)n2)nc(N2CCOCC2)n1 | 54.3* | 68.0* | -22.3 | 0.1 | 0.5 | 0.3
C=CCSc1nc(O)c(CC)c(=O)n1C(C)CC (stereo not given) | 63.3* | 31.1 | -8.9 | -3.2 | 0.4 | 0.7
COc1cc(OC)cc(C(=O)Nc2ncc3c(n2)CC(C)CC3=O)c1 (stereo not given) | 1.8 | -11.2 | -9.0 | 2.1 | 1 | 1.1
CC(C)CCNC(=O)C12CN(Cc3ccccc3)CC1C(c1cccc([N+](=O)[O-])c1)=NO2 (stereo not given) | 48.2 | 43.8 | . | . | 0.5 | 0.6
COc1ccccc1C1/C(=C(/O)c2ccccc2)C(=O)C(=O)N1CC(C)C (stereo not given) | -10.0 | 58.8* | 6.3 | -0.7 | 1.1 | 0.4
CCOc1cc(S(=O)(=O)n2nc(C)cc2C)ccc1F | 72.6* | 16.0 | . | . | 0.3 | 0.8
O=C(Nc1cccc(F)c1)NC1CCCCC1 | 55.0* | 41.0 | 3.4 | 2.7 | 0.4 | 0.6
CCc1nnc(NC(=O)c2cccc(OC)c2)s1 | 14.2 | 8.5 | -3.2 | -3.9 | 0.9 | 0.9
CCC(Sc1nc(N)c(NC(=O)c2ccc(OC)c(OC)c2)c(=O)[nH]1)C(=O)OC (stereo not given) | -14.1 | -10.4 | -12.9 | -3.2 | 1.1 | 1.1
COc1ccccc1N1CCN(C(=O)c2cc3cc(Br)ccc3oc2=O)CC1 | 59.2* | 14.1 | -3.8 | -1.6 | 0.4 | 0.9
CC1CC(C)CN(C(=O)CSc2nc(Cc3cccs3)nc3ccccc23)C1 (stereo not given) | 27.6 | 71.6* | 24.3 | -2.3 | 0.7 | 0.3
N=c1c[n+](-c2ccc(Cl)cc2)[n-]o1 | 2.6 | -6.6 | 18.2 | -6.2 | 1 | 1.1
CCN(CC)C(=O)COC(=O)c1cc(-c2ccc(OC)cc2)nc2ccccc12 | 91.3* | 97.5* | 2.7 | 0.6 | 0.1 | 0
O=C(CCNS(=O)(=O)c1ccc2c(c1)CCC(=O)N2)Nc1ccc2c(c1)OCCO2 | -12.8 | 11.0 | 1.7 | -7.2 | 1.1 | 0.9
N#CC1=C(N)S[C@H](C(=O)C23CC4CC(CC(C4)C2)C3)[C@H]1c1ccncc1 | 66.5* | 41.2 | . | . | 0.3 | 0.6
Cc1ccc(-n2cc3c(-c4cccc(Br)c4)nnc(C)c3n2)cc1 | 76.7* | 91.6* | 13.0 | 2.0 | 0.2 | 0.1
SMILES | CYP2C19 inh | CYP2C9 inhib | CD11b adhes inh | CD11b adhes enh | CYP2C19 act | CYP2C9 act
Cc1onc(-c2ccccc2Cl)c1C(=O)NCCN1Cc2ccccc2C1=O | 75.1* | 59.1* | 7.1 | -2.1 | 0.2 | 0.4
CC(=O)Nc1ccc2nc(-c3ccncc3)[nH]c2c1 | 30.1 | 32.7 | -7.7 | -2.2 | 0.7 | 0.7
Cc1ccc(S(=O)(=O)CCC(=O)Nc2ccc3c(c2)OCO3)cc1 | 0.6 | 93.6* | . | . | 1 | 0.1
COc1cccc(S(=O)(=O)Nc2cccnc2)c1 | 24.2 | -10.3 | -25.1 | -0.3 | 0.8 | 1.1
O=C(CN1C(=O)C2CC=CCC2C1=O)OCCN1C(=O)c2ccccc2C1=O (stereo not given) | 12.4 | 10.9 | -6.6 | 4.0 | 0.9 | 0.9
COC(=O)CS(=O)(=O)c1ccc2c(c1)CC(=O)N2 | 0.1 | 3.0 | -1.3 | -2.4 | 1 | 1
